According to the supplement of paper PMC9925115:

These molecules were tested on FLX1 + dox-induced PRKAR1A G325D (assay: difference in log2 fold change of viability vs plate median (dox-induced PRKAR1A G325D minus uninduced); higher = compound less effective when PKA is inhibited). Settings: concentration: not stated (2 or 5 uM); 5 days.
Description: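 For each plate a log2 fold change vs the plate median was derived, and the values without dox were subtracted from those with dox, averaged over three biological replicates.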

**Q.** For Cc1ccccc1-n1c(Cn2ncc3c(N)ncnc32)nc2cccc(C)c2c1=O, which “difference in log2 fold change of viability” value (from here on “difference in log2 fold change”) is on record?
**A.** The value was -0.0566.

**Q.** With Cn1cc(C2=C(c3cn(C4CCN(Cc5ccccn5)CC4)c4ccccc34)C(=O)NC2=O)c2ccccc21 as the molecule, how does the “difference in log2 fold change” value read?
**A.** The value was -0.214.

**Q.** How did the “difference in log2 fold change” value turn out when O=c1[nH]c2ccc(Cl)cc2c(N[C@@H]2CN3CCC2CC3)c1-c1nc2ccccc2[nH]1 was run?
**A.** Its value is -0.0624.

**Q.** How did the “difference in log2 fold change” value turn out when CC(C)(C)c1cc(C=C(C#N)C#N)cc(C(C)(C)C)c1O [Tyrphostin 9] was run?
**A.** The value was 0.375.

**Q.** With CC(C)(C)c1cc(C=C(C#N)C#N)cc(Br)c1O as the molecule, how does the “difference in log2 fold change” value read?
**A.** Its value is 0.78.

**Q.** With CCN1CCN(C(=O)Cc2ccc(Nc3ncc(F)c(Nc4ccc(C(=O)Nc5ccccc5Cl)cc4)n3)cc2)CC1 [Aurora A Inhibitor I] as the molecule, how does the “difference in log2 fold change” value read?
**A.** Its value is -0.138.
